From PubChem
A selection: hits, their analogues and other compounds. The true share with any hit is near 4.7%.
HSF-1 act – increases HSF-1 driven luciferase reporter signal | NIH3T3-HGL HSF-1 luciferase reporter, MG132, 8 h; 100% = twice DMSO control signal | activation, % at 9 µM | 300,000 compounds, 1.7% hits | AID 504408;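 active = mean replicate activation of at least 50% with a set share of replicates each reaching 50%; inconclusive = only one of those two conditions met; inactive = mean below 50% and too few replicates reaching it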;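 also: 0% = median of the neutral control wells and 100% = twice that signal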
HSF1 inhib – HSF1 inhibition. NIH3T3-HGL HSE-luciferase, MG132-induced, luminescence 8 h; hits give low values. activity change, negative = inhibition, % at 7.5 µM (by protocol). 300,000 compounds, 0.77% hits;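 active = more than half of replicate wells show activity change below -50%, luminescence cut by over half; inconclusive = some wells, but at most half, below -50%; inactive = no replicate well below -50%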;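 also: luciferase reports HSF-1 transcriptional activity via heat shock element; 0% = median of DMSO wells and -100% = zero luminescence signal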
TWEAK-Fn14 inh – inhibitors of TWEAK-Fn14 interaction signaling | TWEAK-stimulated Fn14 reporter cells, luciferase luminescence, 8 h | inhibition, % at 10 µM | 360,000 compounds, 2% hits | AID 1159606; in the data active = inhibition above about 50%
HSP90 refold inh – inhibitors of HSP90 luciferase refolding in rabbit reticulocyte lysate; luciferase refolding luminescence, 3 h; inhibition, % at 5.6 µM; 290,000 compounds, 0.91% hits;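 active = inhibition above the screen-wide mean plus 3 SD, computed separately per campaign, cut at about 16% in these data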;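 also: 0% = DMSO wells and 100% = 60 µM geldanamycin wells; inhibitors lower the luminescence because luciferase stays unfolded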
TROY NFkB inh – inhibitors of TROY-dependent NF-kB signaling; Q293 LMP1-TROYcd NF-kB luciferase reporter, 4 h; inhibition, % at 10 µM; 360,000 compounds, 0.98% hits; AID 1347056;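 active = compounds whose plate-normalised and pattern-corrected inhibition of the luciferase reporter signal at the single screening dose is 50% or more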
EBV LMP1 NFkB – reduces LMP1-driven NF-kappaB luciferase signal. 350,000 compounds, 0.69% hits. inhibition, % at 12.5 µM. LMP1-induced NF-kappaB luciferase reporter cells, luminescence. AID 504558; in the data active = inhibition above about 41%; inconclusive = no clear call, values can overlap the other calls;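 also: 0% = neutral control wells and 100% = reference inhibitor control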
Starred values were filed as active, the others as inactive; i = inactive; ? = inconclusive; nt = no result given.

SMILES	HSF-1 act	HSF1 inhib	TWEAK-Fn14 inh	HSP90 refold inh	TROY NFkB inh	EBV LMP1 NFkB
Cc1nn(Cc2ccccc2)c(Cl)c1/C=N/NC(=O)c1cccnc1	19	8	-16	-6	-16	5
CCCCn1nnnc1C(c1cc2ccccc2o1)N(C)Cc1ccccc1 (stereo not given)	nt	nt	3	nt	7	nt
O=c1c2ccccc2nc2c3ccccc3cnn12	9	3	-38	1	-100	-29
CCCCOc1ccc(N2CC(C(=O)NCCc3ccc(OC)c(OC)c3)CC2=O)cc1 (stereo not given)	-87	-82*	4	1	11	6
Cc1ccc(-c2nc(C=Nc3ccc(O)cc3)c(O)o2)cc1	nt	nt	64*	-2	-16	-51
C=CCNc1nc(Nc2ccc(-c3nc4ccccc4o3)cc2)nc(N2CCOCC2)n1	0	-4	53*	2	58*	-6
O=C(NCCN1CCCCC1)Nc1ccccc1Cl	-86	-83*	-5	6	12	-7
CCOc1ccc(CCNC(=O)C2CCCN(c3nn4c(=O)cc(C)nc4s3)C2)cc1 (stereo not given)	-1	-1	8	0	0	1
CCOC(=O)NCc1ccc(CNC(=O)OCC)cc1	-3	-2	73*	2	nt	2
CCOC(=O)c1c(C)n(-c2ccc(C)cc2)c2c(C(C(C)=O)C(=O)O)c(Br)c(O)c(O)c12 (stereo not given)	-1	11	4	-3	0	-6
COc1ccccc1CNc1nc2cc(-c3ccc(OC)c(OC)c3)sc2c(=O)n1C	nt	nt	77*	nt	44	nt
COc1ccc(OC)c(C2=NOC(C(=O)N3CCCc4ccccc43)C2)c1 (stereo not given)	4	-1	55*	1	39	5
O=C(Nc1ccc(F)cc1)c1ccc2c(=O)n3c(nc2c1)CCCCC3	36	24	-17	-5	-43	-27
NC(c1csc(NC(=O)Nc2ccc(OC(F)(F)F)cc2)n1)C1CCCCC1 (stereo not given)	nt	nt	2	nt	7	nt
Cc1ccsc1/C=N/NC(=O)Cc1ccc(Cl)cc1	2	-3	90*	8	-1	-4
CCCc1ccc2oc(C(=O)N3CCC(COC)C3)c(C)c2c1 (stereo not given)	61*	33	-27	-4	-30	-5
COc1ccccc1S(=O)(=O)N(C)C[C@@H]1OCc2cn(nn2)CCCC(=O)N([C@@H](C)CO)C[C@H]1C	nt	nt	9	nt	-11	-10
COc1cc2c3c(c1OC)C1(C=CC(=O)C=C1)CC3N(C(=O)c1ccccc1)CC2 (stereo not given)	55*	25	0	5	-8	-2
CC(C)(C)OC(=O)N1CCN(C(=O)c2ncn3c2c(=O)[nH]c2ccccc23)CC1	nt	nt	11	nt	-8	-1
COc1ccc([C@@]23Oc4cc(OC)cc(OC)c4[C@]2(O)[C@H](O)[C@H](C(=O)N(C)C)[C@H]3c2ccccc2)cc1	88*	88*	87*	nt	34	82*
CCCCN(C)C(=S)Nc1ccc2nc(N3CCN(CC)CC3)cc(C)c2c1	-71	-64*	34	9	62*	-1
O=S1(=O)C[C@H](N2CCN(CCO)CC2)[C@@H](COCc2ccccc2)N1	nt	nt	-4	nt	8	nt
Cc1cnc(NC(=O)C2CC(=O)N(c3cccc(Cl)c3)C2)s1 (stereo not given)	77*	46	43	0	15	i
O=C(N/N=C/c1cccs1)c1ccccn1	5	11	5	4	-23	-9
Cc1ccc(/C=N/NC(=O)Cn2nnc(N)n2)cc1	-1	2	12	4	13	-9
SMILES	HSF-1 act	HSF1 inhib	TWEAK-Fn14 inh	HSP90 refold inh	TROY NFkB inh	EBV LMP1 NFkB
Cc1cc2nc(-c3nnnn3-c3c(C)cccc3C)c(=O)[nH]c2cc1C	nt	nt	38	nt	12	nt
CC(C)C[C@@H]1COc2cccc(N3CCC[C@@H]3CO)c2S(=O)(=O)N1	nt	nt	10	nt	3	nt
CC1(C(=O)Nc2cccc3cccnc23)CCN1Cc1cccc2c1OCO2 (stereo not given)	nt	nt	-15	nt	-6	nt
CCc1nc2c(OCC(=O)c3ccc(Cl)cc3Cl)cccn2c1N(C=O)Cc1ccccc1	nt	nt	-5	nt	-8	nt
Clc1ccc(SCc2csc(N3CCOCC3)n2)cc1	72*	36	-27	-1	-31	-14
O=C(CN1CCOCC1)Nc1nc(-c2ccc3c(c2)CCN3S(=O)(=O)c2ccccc2)cs1	7	2	53*	-1	47	17
COc1cc(CC(=O)C(=O)O)oc(=O)c1	nt	nt	-13	nt	-10	-3
CCOc1cccc2cc(-c3csc(NC(=O)CCC(=O)NCCCN4CCC(C)CC4)n3)c(=O)oc12	?	23	nt	-3	nt	nt
S=c1[nH]cc(Cc2ccccc2)s1	60*	27	2	9	-35	-9
COc1ccc(S(=O)(=O)NCCc2csc(-c3cccnc3)n2)cc1	14	-1	-3	2	11	77*
COc1ccc(-c2cc(=O)c3c(O)c(OC)c(OC)c(OC)c3o2)cc1	nt	nt	-34	nt	-23	1
CC(=O)Nc1ccc(S(=O)(=O)N2CCN(c3cc4c(cc3[N+](=O)[O-])n(C)c(=O)n4C)CC2)cc1	4	3	1	-3	21	8
CC(=O)Nc1ccc(Oc2sc(C(=O)c3ccccc3)c(N)c2C#N)cc1	87*	60	53*	2	24	16
CC1(C(=O)NCc2ccco2)CCN1C(=O)C1(c2ccccc2)CC1 (stereo not given)	nt	nt	-13	nt	-3	nt
Cc1cnc(-c2nnc(N(C)C(=O)c3cccnc3)s2)cn1	-2	-6	-10	-4	0	-10
COc1ccc(N2CCN(c3cc(C(=O)Nc4cc(OC)c(OC)c(OC)c4)ncn3)CC2)cc1OC	nt	nt	0	nt	11	nt
Cc1ccc(CN2CCC[C@]3(N[C@H](c4ccc(C)cc4)[C@@H]4C(=O)N(C)C(=O)[C@@H]43)C2=O)cc1	nt	nt	-17	nt	-4	-3
COc1ccc(-c2cc3nc(-c4ccccc4)cc(N4CCCC(O)C4)n3n2)cc1 (stereo not given)	12	-8	38	-1	12	62*
COc1ccc(C(=O)Nc2cccc(C)c2)cc1	62*	14	-15	10	-48	-5
CCOc1ccc(/C=N/NS(=O)(=O)c2ccc(C)cc2)cc1OC	15	11	-7	-2	15	0
Cc1nnc(N2CCCC(C(=O)NCc3ccc(OC(C)C)cc3)C2)c2nn(-c3ccccc3)c(C)c12 (stereo not given)	3	0	32	-2	26	14
CN(N)c1nc(C(F)(F)F)nc2ccccc12	-4	2	1	1	8	3
NS(=O)(=O)c1ccc(Nc2nc(-c3ccc4ccccc4c3)cs2)cc1	-7	-1	17	1	7	-19
O=C(C[n+]1cccc(C(=O)Nc2ccccc2)c1)c1ccccc1	nt	nt	1	nt	-7	nt
O=C(CSc1nc2ccccc2s1)N1N=C(c2cccs2)CC1c1ccc(F)cc1 (stereo not given)	10	-5	10	-5	5	0
O=C1C=Cc2cccc3ccc(O)c1c23	nt	nt	12	nt	18	44*
